Data published in PubChem BioAssay.
Active and inactive are the calls of the source.

Tests used:
Albumin (Bos taurus) = Albumin (Bos taurus) (UniProt P02769); experiment: bovine serum albumin binders on microarray, profiling panel, artefact control for SMM control protein annotation, biochemical, small-molecule microarray, Alexa647 label, 635/667 nm fluorescence (AID 1118); conditions: BSA-A647 binding, fluorescence 635 nm, higher = more signal;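 further: score merges 667 nm emission intensity and signal-to-noise per printed compound spot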
[1] = small-molecule microarray binders of probe aXIP, primary screen, biochemical, NeuroSMM set, 635/667 nm fluorescence (AID 1119); conditions: higher = more signal, called active from +8 up or from −8 down;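 further: probe is the protein aXip251-270 applied at 1 µg/mL to compound-printed slides; binding of probe to printed compounds measured as 667 nm fluorescence plus signal to noise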
[2] = small-molecule binders of probe aNOTCH3, primary screen, biochemical, small-molecule microarray, 635/667 nm fluorescence (AID 1120); conditions: higher = more signal;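 further: probe is a biotin-tagged antibody raised against NOTCH3 rather than NOTCH3 protein; score merges spot fluorescence near 667 nm with spot signal to noise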
[3] = small-molecule binders of probe aNOTCH2, primary screen, biochemical, small-molecule microarray, 635/667 nm fluorescence (AID 1121); conditions: higher = more signal;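 further: score merges feature fluorescence read at 667 nm with its signal to noise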
[4] = biological target: Carbonic anhydrase 2 (Homo sapiens) (UniProt P00918); experiment: CAII small-molecule binders, profiling panel, biochemical, small-molecule microarray, Alexa647-labelled CAII (AID 1122); conditions: CAII-A647 binding fluorescence, higher = more signal
[5] = COS7 lysate on small-molecule microarray, probe aHis, 635 nm (AID 1123); conditions: COS7 cell lysate, fluorescence, higher = more signal;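 further: z-score combines 667nm fluorescence intensity with signal-to-noise per printed compound spot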
[6] = compound binding in COS7 lysate, probe aLAP1, primary screen, cell lysate, small-molecule microarray (AID 1124); conditions: probe aLAP1, fluorescence, higher = more signal;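 further: lysate comes from COS7 cells expressing LAP1 and is applied at 0.3 µg/mL; score merges spot fluorescence near 667 nm with signal-to-noise over triplicate slides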
Sam68 (KHDRBS1) = experiment: Sam68 small-molecule binders, primary screen, biochemical, small-molecule microarray, 635 nm fluorescence (AID 1125); conditions: small-molecule microarray binding, higher = more signal;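 further: score merges 667 nm channel intensity with signal to noise over triplicate slides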
[7] = tested on: Chordin-like protein 2 (CHRDL2); experiment: CHRDL2 small-molecule binders, primary screen, biochemical, small-molecule microarray, 635 nm fluorescence (AID 1126); conditions: small-molecule microarray binding, fluorescence 635 nm; higher = more signal;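 further: printed compound slides probed with Chrdl2 protein at 4 µg/mL for 1 h at 4 C; score merges 667 nm emission intensity with signal to noise over three replicate slides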
[8] = biological target: Concanavalin-A (Canavalia ensiformis) (UniProt P02866); experiment: ConA small-molecule binders, primary screen, artefact control for SMM control protein annotation, biochemical, small-molecule microarray, Alexa647 label, 635 nm (AID 1127); conditions: ConA-A647 binding fluorescence, higher = more signal;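 further: z combines 667 nm emission intensity with signal-to-noise across three replicate slides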
[9] = anti-His antibody binders, primary screen, artefact control for SMM control protein annotation, biochemical, small-molecule microarray, 635 nm fluorescence (AID 1128); conditions: anti-His Alexa647 antibody binding, higher = more signal;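 further: score merges feature fluorescence with signal-to-noise for each printed compound spot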
[10] = tested on: Human papillomavirus type 1a E7 protein (residues 1-88); experiment: HPV1a E7 small-molecule binders, primary screen, biochemical, small-molecule microarray, residues 1-88, 635 nm (AID 1129); conditions: small-molecule microarray binding, fluorescence 635 nm; higher = more signal
[11] = biological target: Focal adhesion kinase 1 (Homo sapiens) (UniProt Q05397); experiment: small-molecule microarray binders of FAK, primary screen, biochemical, 635/667 nm fluorescence, BSA, DTT (AID 1130); conditions: PTK2 binding, 635 nm fluorescence, higher = more signal;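 further: composite of spot emission at 667 nm and signal to noise over triplicate slides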
[12] = tested on: Fibrinogen (Alexa647-labelled); experiment: fibrinogen binders on compound microarrays, profiling panel, artefact control for SMM control-protein annotation, biochemical, small-molecule microarray, 635/667 nm fluorescence (AID 1131); conditions: fibrinogen-A647 binding fluorescence, higher = more signal;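 further: z-score merges 667 nm fluorescence with per-spot signal-to-noise over triplicate slides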
[13] = biological target: Follistatin (Homo sapiens) (UniProt P19883); experiment: follistatin binders on small-molecule microarrays, primary screen, biochemical, small-molecule microarray, 635/667 nm fluorescence (AID 1132); conditions: FST binding, 635 nm fluorescence, higher = more signal
[14] = biological target: Fibroblast growth factor 2 (Homo sapiens) (UniProt P09038); experiment: FGF2 binders on small-molecule microarrays, primary screen, biochemical, small-molecule microarray, 635/667 nm fluorescence (AID 1133); conditions: small-molecule microarray binding, FGF2, fluorescence 635/667; higher = more signal
[15] = mitochondrial membrane potential change in A549 cells, profiling panel, cell-based, JC-1 fluorescence, basal, 24 h, 100 nL (AID 1138); conditions: higher = more signal;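 further: A549 lung adenocarcinoma cells under basal conditions with no added stimulus; test concentration not given here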
Lefty1 = Lefty1 binders on small-molecule microarrays, primary screen, biochemical, small-molecule microarray, 635/667 nm fluorescence (AID 1139); conditions: small-molecule microarray binding, fluorescence 635/667; higher = more signal
[16] = tested on: wheat germ agglutinin (Triticum aestivum), Alexa647-labelled; experiment: wheat germ agglutinin binders on compound microarrays, profiling panel, artefact control for SMM control-protein annotation, biochemical, small-molecule microarray, 635/667 nm fluorescence (AID 1140); conditions: WGA-A647 binding, 635 nm fluorescence, higher = more signal;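 further: score merges 667 nm feature emission with signal to noise over triplicate slides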
[17] = biological target: Luciferin 4-monooxygenase (Photinus pyralis) (UniProt P08659); experiment: firefly luciferase enzyme inhibitors, primary screen, biochemical, luminescence, purified enzyme, 2006 set (AID 1141); conditions: SteadyGlo luminescence, 30 min, higher = more signal, called active from +8 up or from −8 down;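 further: cell-free assay with purified firefly luciferase at 100 ng per well in PBS; test concentration not given here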
Chain of Luciferin 4-monooxygenase (Photinus pyralis) (P08659 whole entry, looked up): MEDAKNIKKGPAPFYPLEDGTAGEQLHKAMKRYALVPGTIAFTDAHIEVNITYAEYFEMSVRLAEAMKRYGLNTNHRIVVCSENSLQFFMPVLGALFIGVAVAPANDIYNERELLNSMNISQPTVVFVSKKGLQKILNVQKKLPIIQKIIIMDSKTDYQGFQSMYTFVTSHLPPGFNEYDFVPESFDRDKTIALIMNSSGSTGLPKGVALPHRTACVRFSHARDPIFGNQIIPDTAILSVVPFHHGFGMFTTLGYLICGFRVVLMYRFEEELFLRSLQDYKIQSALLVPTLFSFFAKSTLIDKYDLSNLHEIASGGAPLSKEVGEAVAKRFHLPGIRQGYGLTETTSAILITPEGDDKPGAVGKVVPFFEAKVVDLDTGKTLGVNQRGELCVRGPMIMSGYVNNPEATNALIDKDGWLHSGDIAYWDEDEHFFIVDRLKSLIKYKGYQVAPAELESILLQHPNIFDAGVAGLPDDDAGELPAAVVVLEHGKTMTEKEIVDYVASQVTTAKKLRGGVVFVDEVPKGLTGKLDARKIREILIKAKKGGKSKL

Chain of Focal adhesion kinase 1 (Homo sapiens) (Q05397 whole entry, looked up): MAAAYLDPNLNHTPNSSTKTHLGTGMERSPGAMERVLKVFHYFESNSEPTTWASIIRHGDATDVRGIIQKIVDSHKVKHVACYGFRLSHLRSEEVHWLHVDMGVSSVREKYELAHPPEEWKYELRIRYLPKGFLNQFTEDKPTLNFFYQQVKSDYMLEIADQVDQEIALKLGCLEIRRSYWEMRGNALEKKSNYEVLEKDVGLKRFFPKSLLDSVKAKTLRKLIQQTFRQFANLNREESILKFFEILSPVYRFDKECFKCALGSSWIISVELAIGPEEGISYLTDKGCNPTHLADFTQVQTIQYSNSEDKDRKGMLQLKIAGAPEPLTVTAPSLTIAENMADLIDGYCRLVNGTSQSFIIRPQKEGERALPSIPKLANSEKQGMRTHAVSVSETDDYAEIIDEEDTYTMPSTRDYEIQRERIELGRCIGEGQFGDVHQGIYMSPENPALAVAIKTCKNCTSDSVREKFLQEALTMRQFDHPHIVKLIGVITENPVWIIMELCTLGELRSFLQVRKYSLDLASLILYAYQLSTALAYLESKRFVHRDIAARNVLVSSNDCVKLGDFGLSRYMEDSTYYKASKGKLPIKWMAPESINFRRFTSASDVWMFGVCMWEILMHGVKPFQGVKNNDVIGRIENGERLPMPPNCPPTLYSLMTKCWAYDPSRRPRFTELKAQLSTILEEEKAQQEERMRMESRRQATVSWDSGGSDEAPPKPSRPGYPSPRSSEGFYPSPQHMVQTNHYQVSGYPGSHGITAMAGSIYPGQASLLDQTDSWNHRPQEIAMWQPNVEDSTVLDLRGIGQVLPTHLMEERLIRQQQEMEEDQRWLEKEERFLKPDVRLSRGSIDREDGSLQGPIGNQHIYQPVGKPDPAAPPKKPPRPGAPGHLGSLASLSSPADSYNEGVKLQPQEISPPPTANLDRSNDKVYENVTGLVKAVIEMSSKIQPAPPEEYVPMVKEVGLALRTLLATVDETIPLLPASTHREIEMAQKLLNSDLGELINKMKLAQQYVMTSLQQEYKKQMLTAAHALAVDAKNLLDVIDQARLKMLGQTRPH
Chain of Albumin (Bos taurus) (P02769 whole entry, looked up): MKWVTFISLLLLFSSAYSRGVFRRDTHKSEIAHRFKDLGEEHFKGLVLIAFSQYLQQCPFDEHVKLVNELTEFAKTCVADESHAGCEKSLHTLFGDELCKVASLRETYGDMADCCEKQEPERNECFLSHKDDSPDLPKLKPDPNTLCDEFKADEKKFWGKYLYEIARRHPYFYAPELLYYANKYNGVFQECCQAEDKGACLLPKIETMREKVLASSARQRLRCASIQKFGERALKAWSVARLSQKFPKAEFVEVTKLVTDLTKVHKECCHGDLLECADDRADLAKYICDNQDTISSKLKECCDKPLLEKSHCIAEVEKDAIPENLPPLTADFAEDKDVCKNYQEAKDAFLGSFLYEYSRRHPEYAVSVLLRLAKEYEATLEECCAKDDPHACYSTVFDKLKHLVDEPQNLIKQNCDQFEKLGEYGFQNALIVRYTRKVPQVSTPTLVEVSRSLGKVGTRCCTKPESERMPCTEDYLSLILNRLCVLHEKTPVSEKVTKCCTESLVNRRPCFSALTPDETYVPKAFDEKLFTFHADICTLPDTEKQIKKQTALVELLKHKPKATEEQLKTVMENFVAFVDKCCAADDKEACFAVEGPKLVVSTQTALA
Chain of Follistatin (Homo sapiens) (P19883 whole entry, looked up): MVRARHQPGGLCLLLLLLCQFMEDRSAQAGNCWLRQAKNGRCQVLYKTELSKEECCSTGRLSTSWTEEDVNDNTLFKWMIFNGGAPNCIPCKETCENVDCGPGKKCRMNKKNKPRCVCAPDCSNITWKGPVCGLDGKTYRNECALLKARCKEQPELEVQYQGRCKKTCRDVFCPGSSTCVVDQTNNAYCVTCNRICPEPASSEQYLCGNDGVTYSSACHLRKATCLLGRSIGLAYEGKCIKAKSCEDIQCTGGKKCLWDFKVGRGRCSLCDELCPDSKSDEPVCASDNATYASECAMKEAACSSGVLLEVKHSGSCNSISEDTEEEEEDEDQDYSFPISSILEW
Chain of Concanavalin-A (Canavalia ensiformis) (P02866 whole entry, looked up): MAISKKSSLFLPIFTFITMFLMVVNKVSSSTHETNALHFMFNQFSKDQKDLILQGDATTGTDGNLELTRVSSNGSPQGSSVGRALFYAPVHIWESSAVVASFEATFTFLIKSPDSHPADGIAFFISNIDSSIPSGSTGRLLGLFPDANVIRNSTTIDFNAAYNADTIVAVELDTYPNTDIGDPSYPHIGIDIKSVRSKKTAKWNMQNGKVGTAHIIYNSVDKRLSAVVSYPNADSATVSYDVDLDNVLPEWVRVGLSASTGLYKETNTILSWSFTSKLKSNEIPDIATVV
Chain of Fibroblast growth factor 2 (Homo sapiens) (P09038 whole entry, looked up): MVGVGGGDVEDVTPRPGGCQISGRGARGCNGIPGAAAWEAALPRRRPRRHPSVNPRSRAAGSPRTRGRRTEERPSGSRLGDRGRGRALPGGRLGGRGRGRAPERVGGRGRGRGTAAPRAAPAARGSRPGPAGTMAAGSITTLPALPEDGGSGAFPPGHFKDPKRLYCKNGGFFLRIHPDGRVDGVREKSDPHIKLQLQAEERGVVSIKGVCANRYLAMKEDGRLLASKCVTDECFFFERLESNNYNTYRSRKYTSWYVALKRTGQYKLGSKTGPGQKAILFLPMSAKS

| Structure (SMILES) | composite z-score (Albumin (Bos taurus)) | composite Z-score [1] | composite z-score [2] | composite z-score [3] | composite z-score [4] | composite z-score [5] | composite z-score [6] | composite z-score (Sam68 (KHDRBS1)) | composite z-score [7] | composite z-score [8] | composite z-score [9] | composite z-score [10] | composite z-score [11] | composite z-score [12] | composite z-score [13] | composite z-score [14] | z-score [15] | composite z-score (Lefty1) | composite z-score [16] | z-score [17] |
| --- | --- | --- | --- | --- | --- | --- | --- | --- | --- | --- | --- | --- | --- | --- | --- | --- | --- | --- | --- | --- |
| Cc1ccccc1C(O)C1C=CC2C(=O)N(c3ccccc3)C(=O)C2N1Nc1ccc(C#N)cc1 (stereo not given) | 1.04 | 1.4 (inactive) | 0.841 | 0.417 | 0.652 | 2.87 | 1.37 | 1.31 | 0.632 | 1.18 | 2.68 | 1.21 | 0.842 | 0.523 | 0.683 | 0.302 | -0.638 | 0.0979 | 1 | -1.33 (inactive) |
| CCOC(=O)C[C@H]1[C@H](OC(=O)c2cc3ccccc3oc2=O)[C@@H](NC(=O)C2CCCCC2)c2cc(OCCCO)ccc2N1C(=O)c1ccc2ccccc2n1 | 0.596 | -0.0789 (inactive) | -0.0311 | -0.115 | 0.0744 | 0.801 | -0.108 | 1.06 | 0.544 | 0.953 | 0.0957 | 0.791 | 2.65 | 0.443 | 1.13 | 0.324 | 0.539 | 0.522 | 0.755 | 0.777 (inactive) |
| C=C(C(=O)CC[C@H](OC(=O)c1ccccc1-c1ccccc1C(=O)O)c1ccc(CO)o1)C(C)C | 0.178 | -0.555 (inactive) | -0.068 | -0.0986 | 0.368 | 0.23 | 1.47 | 1.26 | 0.442 | 1.07 | 2.61 | 0.0323 | 0.0321 | 0.531 | 1.27 | 1.46 | -0.528 | 1.04 | 0.0123 | -1.75 (inactive) |
| COc1ccc(-c2ccccc2[C@@H]2N[C@H](C(=O)O)CC[C@H]2C)cc1 | -0.497 | 0.3 (inactive) | -0.0647 | -0.131 | 0.0441 | 0.711 | -0.423 | 0.297 | 0.456 | 0.301 | 0.351 | 0.449 | 0.671 | 0.0159 | 0.107 | 0.364 | -0.568 | 0.404 | -0.361 | -0.739 (inactive) |
| C=CCC(OC(C)=O)[C@@H]1[C@@H](N(Cc2cc3ccccc3o2)C(=O)c2ccc(C)cc2)c2cc(OCCCO)ccc2N1C(=O)c1ccc2ccccc2n1 (stereo not given in full) | 0.659 | 0.0726 (inactive) | -0.0984 | -0.0037 | -0.135 | 0.043 | -0.348 | 0.0268 | 0.194 | -0.304 | -0.88 | -0.593 | 0.178 | -0.589 | 0.573 | -0.0362 | 1.57 | -0.114 | -0.475 | -1.33 (inactive) |
